Compound activity from PubChem.
RBX1-CUL1 inh = inhibitors of human ROC1-CUL1 ubiquitin ligase activity. P62877+Q13616. in vitro K48 di-Ub FRET, acceptor:donor ratio, 45 min. inhibition, % at 10 µM. 140,000 compounds, 0.6% hits. AID 1347404; in the data active means inhibition above about 25%
Target sequence (P62877 whole entry, looked up): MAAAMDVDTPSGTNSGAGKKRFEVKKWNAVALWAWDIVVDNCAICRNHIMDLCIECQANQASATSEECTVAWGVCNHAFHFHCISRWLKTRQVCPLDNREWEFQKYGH
Target sequence (Q13616 whole entry, looked up): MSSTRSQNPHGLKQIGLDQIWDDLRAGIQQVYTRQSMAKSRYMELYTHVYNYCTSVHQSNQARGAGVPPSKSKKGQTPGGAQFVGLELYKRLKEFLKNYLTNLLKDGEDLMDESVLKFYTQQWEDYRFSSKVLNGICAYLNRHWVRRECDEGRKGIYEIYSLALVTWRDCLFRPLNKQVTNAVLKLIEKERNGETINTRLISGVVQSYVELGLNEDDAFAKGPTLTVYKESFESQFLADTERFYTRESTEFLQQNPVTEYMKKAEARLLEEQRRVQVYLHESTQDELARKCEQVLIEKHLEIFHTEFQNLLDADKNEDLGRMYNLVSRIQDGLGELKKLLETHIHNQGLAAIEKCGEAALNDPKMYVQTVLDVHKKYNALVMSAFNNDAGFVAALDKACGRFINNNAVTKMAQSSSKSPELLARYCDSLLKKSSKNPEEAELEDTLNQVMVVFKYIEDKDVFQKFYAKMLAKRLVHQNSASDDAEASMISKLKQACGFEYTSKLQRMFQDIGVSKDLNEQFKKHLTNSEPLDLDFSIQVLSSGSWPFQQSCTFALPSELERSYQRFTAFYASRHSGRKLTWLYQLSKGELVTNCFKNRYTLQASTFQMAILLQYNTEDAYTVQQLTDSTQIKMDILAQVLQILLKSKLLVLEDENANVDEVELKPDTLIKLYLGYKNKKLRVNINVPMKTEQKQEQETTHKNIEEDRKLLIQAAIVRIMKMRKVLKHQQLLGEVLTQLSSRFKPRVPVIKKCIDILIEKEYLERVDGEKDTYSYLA
* marks the source's active call; other numbers are inactive results. Many of the other results were omitted from the sample, so hits are more common in it than they were.

SMILES	RBX1-CUL1 inh
O=C1CC2C(CC(OC(=O)c3ccc(-c4ccccc4)cc3)C2COC(=O)C(O)c2ccccc2)O1 (configuration not stated)	2
O=C1NN(c2ccc(Cl)cc2)C(=O)/C1=C/c1ccc(O)cc1	2
CC(=O)c1c(C)oc2c1cc(NS(=O)(=O)c1ccc(Br)cc1)c1ccccc12	3
CCOc1cc(C(=O)Nc2ccccc2Oc2ccccc2)cc(OCC)c1OCC	-3
CC(C)N(C(C)C)S(=O)(=O)c1ccc(=O)[nH]c1	-5
O=C(CN1C(=O)S/C(=C/c2ccccc2Cl)C1=O)Nc1ccc(F)cc1	-12
CSC1=NC(=O)C(C(c2ccc(Cl)cc2)C2C(=O)N=C(SC)NC2=O)C(=O)N1 (configuration not stated)	-4
Cc1ccc(-c2ccccc2)n1-c1cccc(C(=O)O)c1	-4
COc1ccc(C(O)C2C(=O)NC(=S)NC2=O)c(C(=O)O)c1OC (configuration not stated)	-1
Cc1cccc(OCCOc2c(Cl)cc(Cl)cc2/C=C2\C(=O)NN(c3ccccc3)C2=O)c1	98*
CCc1c(C)[nH]n(-c2nc3ccccc3s2)c1=O	6
Cc1cc(C)c(C(=O)OCC(COCOc2ccccc2)OC(=O)c2c(C)cc(C)cc2C)c(C)c1 (configuration not stated)	-8
CC1=NN(c2ccccc2)C(=O)C1c1ccccc1 (configuration not stated)	3
CCOc1cc(/C=C2\C(=O)NN(c3ccccc3)C2=O)cc(Cl)c1OCc1ccc(Cl)cc1	7
CC(Nc1nc2nonc2n2nnnc12)c1ccccc1 (configuration not stated)	12
COc1nc(NC(=O)Nc2ccccc2)nc(N(C)C(=O)Nc2ccccc2)n1	5
Cn1c(CN2CCCCC2)nc2ccccc21	4
Oc1c(Br)cc(C(=C(Cl)Cl)c2cc(Br)c(O)c(Br)c2)cc1Br	66*
Cc1ccc(S(=O)(=O)N=NC2CCSCC2)cc1	-1
CC(=O)N(C)C1=C(N2CCCC2)C(=O)c2ccccc2C1=O	-6
Cc1cc(C(F)(F)F)n2nc(N)c(N=Nc3cccc(C(F)(F)F)c3)c2n1	11
CCN1CCC(NC(=O)c2ccc3c(c2)OCCO3)CC1	6
C#CCSc1nc2c(c(=O)n1Cc1ccccc1)C1(CCCCC1)Cc1ccccc1-2	-7
CC(=O)Oc1cccc(/C=C2/C(=O)NN(c3ccc(F)cc3)C2=O)c1	20
CCSc1nnc(NC(=O)c2cc(-c3ccc(C)o3)nc3ccccc23)s1	81*
SMILES	RBX1-CUL1 inh
COc1cccc(/C=C2\C(=O)N(c3ccccc3)N=C2C)c1OC	-11
CCOc1cccc(CNc2ccc(O)cc2)c1OCc1ccccc1Cl	-3
COC(=O)c1ccc2ncccc2c1	-16
CCc1nnc(NC(=O)CCSCCC(=O)Nc2nnc(CC)s2)s1	37*
Cc1cccc(OCCCOc2ccc(Br)cc2/C=C2\C(=O)NN(c3ccccc3)C2=O)c1	57*
O=C(NC(NCC1CCCO1)C(Cl)(Cl)Cl)c1ccc(Cl)cc1 (configuration not stated)	-8
CCOc1ccc(NC(N)=Nc2nc(CSc3nnnn3-c3ccccc3)cc(=O)[nH]2)cc1	-6
COc1cc(/C=C2/C(=O)NN(c3ccc(C)c(C)c3)C2=O)cc(Br)c1OC(C)=O	31*
Cc1ccc2c(c1)C(=O)C(C(c1ccc(N(C)C)cc1)C1C(=O)Oc3ccc(C)cc3C1=O)C(=O)O2 (configuration not stated)	-6
CNCc1ccc(OCc2ccc(Cl)cc2Cl)cc1	-6
CCOc1cc(C(c2c(C)[nH]n(-c3ccccc3)c2=O)c2c(C)[nH]n(-c3ccccc3)c2=O)ccc1OCc1ccc(Cl)cc1	19
COc1cccc(C=C2C(=O)N(C)C(=O)N(C)C2=O)c1	-4
CCOc1c(Br)cc(/C=C2\SC(=S)N(CC(=O)O)C2=O)cc1Br	4
CCOC(=O)C(=O)Nc1ccccc1Br	5
O=C1/C(=C\c2cccs2)CCc2ccccc21	-3
O=C(/C=C/c1ccc(Cl)cc1Cl)c1cccs1	-1
COc1cc(Br)cc(/C=C2\C(=O)NN(c3ccc(C)c(Cl)c3)C2=O)c1O	43*
COC(=O)c1cc(-c2ccccc2Cl)nc2ccccc12	1
CN(CCO)C1COCc2ccccc21 (configuration not stated)	-1
COC(=O)CNC(=O)C1CCCN(C2CCN(Cc3ccccc3)CC2)C1 (configuration not stated)	-1
Cc1cnc(C)c(-c2cccc(-c3ccn(Cc4c(C)noc4C)n3)c2)n1	15
O=C(Nc1ccc(-c2ccco2)cc1)C1CCCN(C(=O)CCc2ccccn2)C1 (configuration not stated)	6
CN(Cc1ccncn1)C(=O)C1CCCN(c2nc(-c3ccccc3)nc3c2CCC3)C1 (configuration not stated)	9
Cc1ccc(C)c(N2CCN(C(=O)N=C3CN(CC(C)C)C(=O)c4ccccc43)CC2)c1	-6
CCc1nn2c(N)c(C=C3C=C(Cl)C(=O)C(Cl)=C3)c(=O)nc2s1	7
SMILES	RBX1-CUL1 inh
Cc1cc2ncn(S(=O)(=O)c3c(C)c(C)cc(C)c3C)c2cc1C	-5
N#Cc1ccc(-c2cccs2)nc1SCc1cccc(Cl)c1	0
COc1cc2c(cc1OC)C(=O)CCS2	0
Cc1ccccc1C(=O)N1CCN(c2ccc(NC(=O)CSc3ccc(Cl)cc3)cc2)CC1	30*
CC1(C)Cc2cc(C(=NNC(=O)c3ccccc3)c3ccc(F)cc3)ccc2O1	3
O=C1c2ccccc2-c2c1c(O)c(O)c(-c1ccccc1)c2-c1ccccc1	102*
CCCCCCCCN1C(=O)C(C=Nc2cc(Cl)ccc2O)C(=O)N(CCCC)C1=O (configuration not stated)	-8
COC(=O)c1nc(C(=O)OC)n(Cc2ccccc2)n1	4
Cc1ccc(-c2nnc(Nc3ccc(OC(F)(F)F)cc3)c3ccccc23)cc1S(=O)(=O)NC(C)C	-2
C=CCOc1ccc(C2C(C(=O)OCC)=C(C)N=c3s/c(=C\c4cc(I)c(O)c(OC)c4)c(=O)n32)cc1 (configuration not stated)	37*
Cn1nnnc1Sc1ccc([N+](=O)[O-])c(Sc2nnnn2C)n1	32*
COC(=O)c1c(C)sc(-c2c(-c3ccc4c(c3)OCCO4)[nH]c3c2c(=O)n(C)c(=O)n3C)c1O	13
CCN(CC)CCN=CC1C(=O)N(c2c(Cl)cccc2Cl)c2ccccc21 (configuration not stated)	4
O=C1c2ccccc2NC1C=NCCO (configuration not stated)	8
c1ccc2oc(SCCCCCCSc3nc4ccccc4o3)nc2c1	-5
CN1C(=O)C(Cc2ccc(Br)s2)=NC1=S	7
O=C1CC(N2CCc3ccccc3C2)C(=O)N1c1ccc(Oc2ccccc2)cc1 (configuration not stated)	-2
CC(=O)C(C(C)=O)C1=C(Cl)C(=O)C(=O)c2c(C(=O)c3ccc(C)cc3)coc21	79*
COC(=O)c1ccc([C@H]2Nc3ccc(S(=O)(=O)Nc4ccc(C)cc4)cc3[C@H]3C=CC[C@H]32)cc1	11
CS(=O)(=O)C(C(=O)c1ccccc1)C(=O)c1ccccc1	-5
NC(=O)C1(N2CCCCC2)CCN(Cc2nc(-c3cccc(Cl)c3)no2)CC1	5
CC1=NN(c2ccccc2)C(=O)/C1=C\C1=Nc2ccccc2C1	11
CC(=O)NS(=O)(=O)c1ccc(-c2ccc(/C=C3/C(=O)NN(c4cccc(C)c4)C3=O)o2)cc1	8
COCCO[C@H]1[C@H](NC(=O)C(C)C)c2ccccc2C12CCN(C(=O)c1c(F)cccc1F)CC2	1
Oc1c(C(c2ccccn2)N2CCN(c3ccccc3)CC2)cc(Cl)c2cccnc12 (configuration not stated)	15
CC1=C(C(=O)NC(C)c2cnc(N(C)C3CCCCC3)nc2C)OCCO1 (configuration not stated)	8
COC(=O)c1c(NC(=O)c2cccnc2Cl)sc(C(=O)Nc2ccc(C)cc2C)c1C	-2
NCCCSc1nc2c(c(=O)n1Cc1ccccc1)C1(CCCCC1)Cc1ccccc1-2	92*
